From PubChem BioAssay
Only some compounds are listed: those with a hit (about 0.96% of all), similar ones and a draw of the others.
Texas Red fluor: qHTS Assay for Spectroscopic Profiling in Texas Red Spectral Region; Compound fluorescence, Texas Red channel, 547/618 nm; stronger effect = higher value; max dye-equivalent concentration, M; 59,000 tested, 0.06% active; in the data active = max dye-equivalent concentration above about 10 nM; inconclusive = between about 1.1 nM and that limit
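qHTS profiling of intrinsic compound fluorescence; 100 mM Tris pH 8.0; 15 min RT; ex 547 / em 618 nm; response expressed as Texas Red dye-equivalent concentration from six-point plate standard.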
Fluorescein fluor: qHTS Assay for Spectroscopic Profiling in Fluorescein Spectral Region. Compound autofluorescence, 480/540 nm, fluorescein-equivalent; stronger effect = higher value. max fluorescein-equivalent concentration, M. 59,000 tested, 0.91% active. AID 593, 2007; in the data active = max fluorescein-equivalent concentration above about 10 nM; inconclusive = between about 1.1 nM and that limit
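Read-out is intrinsic compound fluorescence at 480/540 nm (excitation/emission), expressed as dye-equivalent concentration using a fluorescein standard series run on every plate. Compounds sat 15 min at room temperature in 100 mM Tris, pH 8.0.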
A647 autofl: qHTS Assay for Spectroscopic Profiling in A647 Spectral Region; max dye-equivalent concentration, M; Compound fluorescence, A647 channel (570/671 nm), Tris buffer; AID 592, 2007; 59,000 tested, under 10 active;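 note: values scaled relative to a standard on each plate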
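Compound fluorescence was measured in 100 mM Tris buffer, pH 8.0, after 15 min at room temperature, using 570 nm excitation and 671 nm emission filters. Signal was normalized to a per-plate Alexa 647 standard curve and expressed as dye-equivalent concentration at each compound concentration.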
Rhodamine fluor: qHTS Assay for Spectroscopic Profiling in Rhodamine Spectral Region; Rhodamine-region fluorescence, 547/598 nm, Tris buffer; stronger effect = higher value; max dye-equivalent concentration, M; 59,000 tested, 0.05% active; in the data active = max dye-equivalent concentration above about 11 nM; inconclusive = between about 1.1 nM and that limit
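A six-point rhodamine series on each plate calibrates the signal. Compounds sit in 100 mM Tris (pH 8.0) for 15 min at ambient temperature before imaging through 547 nm/598 nm filters.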
A488 fluor: qHTS Assay for Spectroscopic Profiling in A488 Spectral Region. 59,000 tested, 0.1% active. max dye equivalency, M. compound autofluorescence, A488 spectral region, dye equivalency; Compound Type: qHTS ECL - MLSMR
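Compound autofluorescence was read in 100 mM Tris pH 8.0 after 15 min at room temperature, ex 480 nm/em 540 nm. Intensities were converted to A488 dye-equivalent concentration using an on-plate six-point A488 standard curve.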
Resorufin fluor: qHTS Assay for Spectroscopic Profiling in Resorufin Spectral Region | Compound fluorescence, resorufin region 547/598 nm, buffer; stronger effect = higher value | max dye-equivalent concentration, M | 59,000 tested, 0.04% active | AID 588, 2007
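Dye-equivalent concentration values derive from comparing each well's 547/598 nm fluorescence against resorufin standards included on every plate. Incubation was 15 min at room temperature in 100 mM Tris, pH 8.0.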
Numbers without * were called inactive; i = inactive; ? = inconclusive. Unless noted, the rule behind the calls is not given here.

SMILES	Texas Red fluor	Fluorescein fluor	A647 autofl	Rhodamine fluor	A488 fluor	Resorufin fluor
COC(=O)C(C#N)c1nc2ccccc2nc1N1CCCC1 (stereo not drawn)	i	i	1e-09	i	i	i
FC(F)(F)c1nc2ncc(Cl)cc2[nH]1	i	i	3.6e-09	i	i	i
CC(=Nc1ccc(O)cc1)c1sc2ccccc2c1O	?	1e-07M*	4.7e-09	i	?	i
NC(=O)c1cc2ccc(O)cc2oc1=NCc1ccccc1	i	2.7e-07M*	1.3e-09	i	1.5e-08M*	i
c1cnc(N2CCN(c3nc4ccccc4n4cnnc34)CC2)nc1	i	i	6.2e-09	i	i	i
COc1ccc([C@@H]2OC[C@]3(COC(C)=O)[C@H](C)C=C(C)[C@@H]2[C@H]3C)cc1	i	i	2.3e-09	i	i	i
O=c1cc(-c2ccc(O)c(O)c2)oc2cc(O[C@@H]3O[C@@H](CO)[C@@H](O)[C@@H](O)[C@H]3O)cc(O)c12	i	?	1e-09	i	i	i
CCN(CC)c1nc2ccccc2nc1C(C#N)C(=O)NCCCOC (stereo not drawn)	i	?	6.7e-09	i	i	i
O=C1O/C(=C\Br)CC[C@@H]1c1cccc2ccccc12	i	?	6.4e-08	i	i	i
CCNc1ncc2nc(-c3cn(C)c4ccccc34)c(=O)n(-c3ccccc3)c2n1	i	1.1e-08M*	5.4e-09	i	i	i
[O-][n+]1c(CN2CCCCC2)nc2cccc3c2c1-c1ccccc1-3	i	1.7e-08M*	5.2e-09	i	i	i
CN(C)CCO[C@](C)(c1ccccc1)c1ccccn1	i	?	2.9e-09	i	i	i
Cc1cc2nc3c(=O)[nH]c(=O)nc-3n(CC(O)C(O)C(O)CO)c2cc1C (stereo not drawn)	i	7.8e-07M*	1e-09	?	3.1e-08M*	?
Cc1cc(C)c(S(=O)(=O)N(CC(=O)N2CCOCC2)C2CCCCC2)c(C)c1	i	i	1e-09	i	i	i
COc1cccc(Nc2ncc3nc(-c4cn(C)c5ccccc45)c(=O)n(C[C@H]4CCCO4)c3n2)c1	i	1.6e-08M*	1e-09	i	i	i
O=C(NCc1ccc2[nH]c3c(c2c1)CCCC3)N1CCOCC1	i	1.5e-08M*	1e-09	i	i	i
CCNc1ncc2nc(CCc3ccccc3)c(=O)n(Cc3ccc(F)cc3)c2n1	i	?	1e-09	i	i	i
Cc1cc2ccc(OC(=O)c3ccc(N=C(N)N)cc3)cc2oc1=O	i	?	2.9e-08	i	i	i
N#CC1=C(N)C(C#N)(C#N)[C@H](c2ccoc2)[C@H]2CN(Cc3ccccc3)CC=C12	?	3.5e-08M*	2.2e-09	i	?	i
COc1ccc2nc(N3CCCCC3)c(C#N)cc2c1	?	1.5e-08M*	3.4e-09	i	i	i
CC(=O)NCCNc1nc(-c2ccccc2Cl)nc2ccccc12	i	i	1e-09	i	i	i
COc1cccc2c1C(=O)c1c(O)c3c(c(O)c1C2=O)C[C@@](O)(C(=O)CO)C[C@@H]3O[C@H]1C[C@H](N)[C@H](O)[C@H](C)O1	8.3e-08M*	2.9e-07M*	4.6e-09	8.7e-08M*	1.3e-08M*	7.6e-08M*
CC(=Nc1cccc(O)c1)c1sc2ccccc2c1O	i	1.9e-08M*	1e-09	i	i	i
C[C@]12C=CC(=O)C=C1CC[C@@H]1[C@H]3C[C@@H](O)[C@](O)(C(=O)CO)[C@]3(C)C[C@H](O)[C@]12F	i	?	4.7e-08	i	i	i
CC(C)(CCC(C)(C)c1ccccc1)c1ccccc1	i	i	5.1e-09	i	i	i
SMILES	Texas Red fluor	Fluorescein fluor	A647 autofl	Rhodamine fluor	A488 fluor	Resorufin fluor
CC1CCN(c2nc3ccccc3nc2C(C#N)C(=O)NC2CCCCC2)CC1 (stereo not drawn)	i	1.4e-08M*	1.9e-09	i	i	i
Cc1sc2ccccc2[n+]1CCC(=O)O	i	?	5.2e-08	i	i	i
COc1ccc(NC(=O)C2Cc3ccccc3CN2C(=O)c2ccccc2)cn1 (stereo not drawn)	i	5.9e-08M*	1e-09	i	?	i
CCN1C(=S)SC(=O)C1=C1C=C(C)N(CCOC)C(C)=C1	i	1.1e-08M*	1e-09	i	i	i
CC(=O)Oc1ccc(/C=C\C(=O)C[C@@H]2O[C@@H](Oc3cc(OC(C)=O)c4c(c3)O[C@@H](c3ccc(OC(C)=O)cc3)CC4=O)[C@H](OC(C)=O)[C@H](OC(C)=O)[C@@H]2OC(C)=O)cc1	i	1.3e-08M*	5.2e-09	i	i	i
Cc1ccc2[nH]c3c(c2c1)CN(C(=O)CN1CC(C)OC(C)C1)CC3 (stereo not drawn)	i	1.1e-08M*	8.9e-08	i	i	i
COC(=O)c1ccc2c(c1)NC(=O)C(N1CCCC1)S2 (stereo not drawn)	i	?	3.5e-08	i	i	i
N=c1c(C(=O)NCc2ccco2)cc2c(=O)n3ccccc3nc2n1Cc1ccccc1	i	1.9e-08M*	3.4e-08	i	i	i
Cn1cc(-c2nc3cnc(Oc4ccccc4)nc3n(C)c2=O)c2ccccc21	i	?	3.5e-08	i	i	i
CCCN(CCc1ccccc1)[C@H]1CCc2c(O)cccc2C1	i	i	1e-09	i	i	i
O=C1CSC(=S)N1/N=C\c1ccc(Cl)c([N+](=O)[O-])c1	i	i	1e-09	i	i	i
Cc1ccc2[nH]c3c(c2c1)CN(C(=O)CN1CCN(c2ccccn2)CC1)CC3	i	1.8e-08M*	3.9e-08	i	i	i
CN(C)CCCNc1cc(O)c2c(c1O)C(=O)c1ccccc1C2=O	4.6e-08M*	?	5e-09	1.8e-08M*	i	1.3e-08M*
CC(=O)Nc1nc(NC(C)=O)c2[nH]c(CO)nc2n1	i	i	6e-09	i	i	i
O=C(NC1CCCC1)c1cnn2c(C(F)(F)F)cc(-c3ccc4c(c3)OCO4)nc12	i	4.6e-08M*	1e-09	i	?	i
O=S(=O)(O)c1cc(N=[N+]([O-])c2cc(S(=O)(=O)O)c3ccccc3c2)cc2ccccc12	?	?	1.8e-09	i	i	i
CC1CN(c2nc3ccccc3nc2C(C#N)C(=O)NCc2ccc3c(c2)OCO3)CC(C)O1 (stereo not drawn)	i	1.1e-07M*	1e-09	i	?	i
Cc1nn2cnc3sc4c(c3c2nc1=O)CCCC4	i	1e-08M*	1.3e-09	i	i	i
CCN1CCN(C(=O)N[C@H](C(=O)N[C@@H]2C(=O)N3C(C(=O)O)=C(CSc4nnnn4C)CS[C@@H]23)c2ccc(O)cc2)C(=O)C1=O	i	?	5.2e-09	i	i	i
